Measured values as given in PubChem BioAssay (NCATS).
Records with an inconclusive call do not appear. Activity calls are given as the source filed them. Calls come from the whole dose curve; as a rule, active = well fitted cell-killing curve with a large enough effect; inconclusive = small, poorly fitted or top-dose-only effect, or effect the other way; inactive = flat fitted curve, though single readings scatter.

Columns and labels:
Test in all cases: Primary qHTS to identify gynecologic anti-cancer compounds using libraries of approved drugs and bioactive compounds (AID 1345084); note: nearly all actives have a fitted effect of over 55% in size
C33A = conditions: Gynecologic cancer cell panel viability, ATPlite luminescence, 48 h; series mostly up to 57.5 µM
Procedure, shortened: (§1)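 Cells, 1,000 per well, plated 16 h, then exposed 48 h at 37 C to compounds. Viability by ATPlite luminescence after 15 min at room temperature.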

CAOV3 = conditions: Gynecologic cancer cell panel viability, ATPlite luminescence, 48 h; series mostly up to 57.5 µM
Procedure, shortened: as §1

CASKI = conditions: Gynecologic cancer cell panel viability, ATPlite luminescence, 48 h; series mostly up to 57.5 µM
Procedure, shortened: as §1

Es-2 = conditions: Gynecologic cancer cell panel viability, ATPlite luminescence, 48 h; series mostly up to 57.5 µM
Procedure, shortened: as §1

HeLa = conditions: Gynecologic cancer cell panel viability, ATPlite luminescence, 48 h; series mostly up to 57.5 µM
Procedure, shortened: as §1

Hek293T = conditions: Gynecologic cancer cell panel viability, ATPlite luminescence, 48 h, control line for the selectivity index; series mostly up to 57.5 µM
Procedure, shortened: as §1

JEG-3 = conditions: Gynecologic cancer cell panel viability, ATPlite luminescence, 48 h; series mostly up to 57.5 µM
Procedure, shortened: as §1
% is set by controls: 0 for no effect and ±100 for the full control effect.

CO[C@@H]1[C@H](O)CCC2(CO2)[C@H]1[C@@]1(C)O[C@@H]1CC=C(C)C (some centres not stated)
inactive: Potency (C33A) | Potency (CAOV3) | Potency (CASKI) | Potency (Es-2) | Potency (HeLa) | Potency (Hek293T) | Potency (JEG-3)

COc1cc2nc(C3CC3)nc(N3CCN(c4ccccc4OC)CC3)c2cc1OC
inactive: Potency (C33A) | Potency (CAOV3) | Potency (CASKI) | Potency (Es-2) | Potency (HeLa) | Potency (Hek293T) | Potency (JEG-3)

Cc1ccc(CNc2ncnc3ccc(-c4ccc(CO)o4)cc23)o1
inactive: Potency (C33A) | Potency (CAOV3) | Potency (CASKI) | Potency (Es-2) | Potency (HeLa) | Potency (Hek293T) | Potency (JEG-3)

CC1(C)Oc2ncnc(N)c2N=C1c1ccc(C23CCC(CC(=O)O)(CC2)CC3)cc1
inactive: Potency (C33A) | Potency (CAOV3) | Potency (CASKI) | Potency (Es-2) | Potency (HeLa) | Potency (Hek293T) | Potency (JEG-3)

O=C(NCCCN1CCOCC1)c1cnn2c(-c3ccccc3)cc(-c3ccccc3)nc12
inactive: Potency (C33A) | Potency (CAOV3) | Potency (CASKI) | Potency (Es-2) | Potency (HeLa) | Potency (Hek293T) | Potency (JEG-3)

CC(=O)c1c(C)cc2cccc(O)c2c1O[C@@H]1O[C@H](CO)[C@@H](O)[C@H](O)[C@H]1O
inactive: Potency (C33A) | Potency (CAOV3) | Potency (CASKI) | Potency (Es-2) | Potency (HeLa) | Potency (Hek293T) | Potency (JEG-3)

O=S(=O)(Cc1ccccc1)Nc1ccc(-c2ccc3c(cnn3-c3ccc(F)cc3)c2)c(C(F)(F)F)c1
inactive: Potency (C33A) | Potency (CAOV3) | Potency (CASKI) | Potency (Es-2) | Potency (HeLa) | Potency (Hek293T) | Potency (JEG-3)

Cc1cc(-c2cc(OC(=O)c3ccccc3)ccc2Cl)cc2nnc(Nc3ccc(OCCN4CCCC4)cc3)nc12
inactive: Potency (C33A) | Potency (CAOV3) | Potency (CASKI) | Potency (Es-2) | Potency (HeLa) | Potency (Hek293T) | Potency (JEG-3)

C[C@@H]1C[C@H](C)CN(CCC(=O)Nc2ccc(Br)cc2)C1
inactive: Potency (C33A) | Potency (CAOV3) | Potency (CASKI) | Potency (Es-2) | Potency (HeLa) | Potency (Hek293T) | Potency (JEG-3)

CC(=O)OC[C@]12[C@H](OC(C)=O)[C@H](OC(=O)c3ccccc3)[C@@H]3[C@@H](OC(C)=O)[C@]1(OC3(C)C)[C@H](C)C[C@H](OC(C)=O)[C@@H]2OC(=O)c1ccccc1
inactive: Potency (C33A) | Potency (CAOV3) | Potency (CASKI) | Potency (Es-2) | Potency (HeLa) | Potency (Hek293T) | Potency (JEG-3)

C=C1CC[C@@H]2[C@](C)(CO)[C@H](O)CC[C@@]2(C)[C@@H]1C/C=C1/C(=O)OCC1OC(=O)/C(=C/CO)C(O)C[C@@H]1C(=C)CC[C@@H]2[C@](C)(CO)[C@H](O)CC[C@]21C (some centres not stated)
inactive: Potency (C33A) | Potency (CAOV3) | Potency (CASKI) | Potency (Es-2) | Potency (HeLa) | Potency (Hek293T) | Potency (JEG-3)

CC(C)(CNC(=O)c1cccc(-c2noc(C(F)(F)F)n2)c1)c1coc(-c2ccccc2)n1
inactive: Potency (C33A) | Potency (CAOV3) | Potency (CASKI) | Potency (Es-2) | Potency (HeLa) | Potency (Hek293T) | Potency (JEG-3)

CN1CC[C@@H](c2c(O)cc(O)c3c(=O)cc(-c4ccc(C(F)(F)F)cc4Cl)oc23)[C@@H]1CO
inactive: Potency (C33A) | Potency (CAOV3) | Potency (CASKI) | Potency (Es-2) | Potency (HeLa) | Potency (Hek293T) | Potency (JEG-3)

CCCCCCOC(=O)/N=C(\N)c1ccc(NCc2nc3cc(C(=O)N(CCC(=O)OCC)c4ccccn4)ccc3n2C)cc1
inactive: Potency (C33A) | Potency (CAOV3) | Potency (CASKI) | Potency (Es-2) | Potency (HeLa) | Potency (Hek293T) | Potency (JEG-3)

CC1(C)CC[C@]2(C(=O)O)[C@H](O)C[C@]3(C)C(=CCC4[C@@]5(C)CC[C@H](O[C@@H]6O[C@H](CO[C@@H]7OC[C@H](O)[C@H](O)[C@H]7O[C@@H]7OC[C@H](O)[C@H](O)[C@H]7O)[C@@H](O)[C@H](O)[C@H]6O)C(C)(C)C5CC[C@]43C)[C@@H]2C1 (some centres not stated)
inactive: activity change, negative = cytotoxicity (C33A) 3.19% [at 11.6 µM] | activity change, negative = cytotoxicity (CAOV3) 6.12% [at 11.6 µM] | activity change, negative = cytotoxicity (CASKI) -7.68% [at 11.6 µM] | activity change, negative = cytotoxicity (Es-2) -0.336% [at 11.6 µM] | activity change, negative = cytotoxicity (HeLa) -1.57% [at 11.6 µM] | activity change, negative = cytotoxicity (Hek293T) -1.34% [at 11.6 µM] | activity change, negative = cytotoxicity (JEG-3) 14% [at 11.6 µM]

OC(c1ccc(-c2ccc(CN3CCN(Cc4ccncc4)CC3)cc2)c(F)c1)(C(F)(F)F)C(F)(F)F
inactive: Potency (C33A) | Potency (CAOV3) | Potency (CASKI) | Potency (Es-2) | Potency (HeLa) | Potency (Hek293T) | Potency (JEG-3)

Cc1cn2cc(C(=O)N(C)CCO)cc(NC3CCOc4cccc(C)c43)c2n1 (configuration not stated)
inactive: Potency (C33A) | Potency (CAOV3) | Potency (CASKI) | Potency (Es-2) | Potency (HeLa) | Potency (Hek293T) | Potency (JEG-3)

CCC(C)/C=C(C)/C=C/C1=CC2=CC(=O)C3(C)OC(C)(O)C(C(=O)OC)C3C2=CO1 (configuration not stated)
inactive: Potency (C33A) | Potency (CAOV3) | Potency (CASKI) | Potency (Es-2) | Potency (HeLa) | Potency (Hek293T) | Potency (JEG-3)

C=C1CCN([C@H](C)[C@](O)(Cn2cncn2)c2ccc(F)cc2F)CC1
inactive: Potency (C33A) | Potency (CAOV3) | Potency (CASKI) | Potency (Es-2) | Potency (HeLa) | Potency (Hek293T) | Potency (JEG-3)

CC(=O)OC1CC(C)C2(CCC3(CC(=O)OC3O)O2)C2(C)CCCC(C)(C)C12 (configuration not stated)
inactive: Potency (C33A) | Potency (CAOV3) | Potency (CASKI) | Potency (Es-2) | Potency (HeLa) | Potency (Hek293T) | Potency (JEG-3)

Cc1ccnn1-c1ccc(C(=O)N2CCN(S(=O)(=O)c3ccc(Cl)c(C(F)(F)F)c3)CC2)cc1
inactive: Potency (C33A) | Potency (CAOV3) | Potency (CASKI) | Potency (Es-2) | Potency (HeLa) | Potency (Hek293T) | Potency (JEG-3)

O=C(Nc1ccccc1C(=O)NC1CCCCNC1=O)c1cc2ccccc2s1 (configuration not stated)
inactive: Potency (C33A) | Potency (CAOV3) | Potency (CASKI) | Potency (Es-2) | Potency (HeLa) | Potency (Hek293T) | Potency (JEG-3)

CN(C)CCOC(C)(c1ccccc1)c1ccc(Cl)cc1 (configuration not stated)
inactive: Potency (C33A) | Potency (CAOV3) | Potency (CASKI) | Potency (Es-2) | Potency (HeLa) | Potency (Hek293T) | Potency (JEG-3)

CCOC(=O)C1(CCOc2ccccc2)CCN(Cc2ccc(O)c(Cl)c2)CC1
inactive: Potency (C33A) | Potency (CAOV3) | Potency (CASKI) | Potency (Es-2) | Potency (HeLa) | Potency (Hek293T) | Potency (JEG-3)

Cc1cccc(-c2[nH]ncc2-c2ccc(F)c(-c3cnn(CCO)c3)c2)n1
inactive: Potency (C33A) | Potency (CAOV3) | Potency (CASKI) | Potency (Es-2) | Potency (HeLa) | Potency (Hek293T) | Potency (JEG-3)

CC(C)/C=C1\NC(=O)C(C(C)C)n2c1nc1ccccc1c2=O (configuration not stated)
inactive: Potency (C33A) | Potency (CAOV3) | Potency (CASKI) | Potency (Es-2) | Potency (HeLa) | Potency (Hek293T) | Potency (JEG-3)
